# Screening data: PubChem BioAssay, several laboratories
# Shn3 3UTR inh: Schnurri-3 reporter inhibition in Clone20 osteoblasts; Clone20 osteoblast Shn3 3'UTR firefly luciferase, 24 h; inhibition, % at 12.5 µM; actives 0.52% (n = 360,000); AID 588674;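 active = mean inhibition of at least 75% with every replicate also reaching 75%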;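 also: 0% = median of neutral control wells and 100% = pilot-screen positive control compound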
# KKLEB tox: CF airway cell cytotoxicity counter-screen. actives 0.36% (n = 360,000). KKLEB CF airway cells viability, ATPlite luminescence, overnight; hits give low values; cells stimulated with P. aeruginosa culture filtrate. AID 602141. activity change (cytotoxicity), % at 5 µM;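 active = corrected activity change at or below -50% at 5 µM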
# Peg3 promoter: inhibitors of Peg3 promoter. actives 1.7% (n = 360,000). inhibition, % at 20 µM. HeLa PEG-Prom luciferase reporter, luminescence, overnight;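 active = inhibition of at least 50% at 20 µM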
# HIF-2a block: HIF-2a inhibition; 786-0 RCC cells HIF-2a reporter, luciferase luminescence, overnight; inhibition, % at 18.8 µM; actives 0.72% (n = 360,000); AID 624352;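 active = inhibition of the luminescence signal of 40% or more relative to plate controls, in a single-dose primary screen at 18.75 µM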
# CF NFkB block: blocks PAF-induced NF-kB reporter in cystic fibrosis cells; actives 0.86% (n = 360,000); AID 588850; KKLEB NF-kB-GFP reporter, GFP fluorescence overnight; inhibition, % at 5 µM;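 active = at least 50% inhibition at 5 µM, scaled per plate between neutral and stimulator controls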;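 also: PAF is a Pseudomonas aeruginosa culture filtrate used as stimulus; plate controls were PAF-stimulated DMSO wells for no effect and unstimulated DMSO wells for full effect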
# * hit, by the source's call. A selection: hits, their analogues and other compounds. The true share with any hit is near 2.6%.
SMILES,Shn3 3UTR inh,KKLEB tox,Peg3 promoter,HIF-2a block,CF NFkB block
CC1CCc2cc(F)ccc2N1C(=O)CSc1nnc2c(n1)[nH]c1ccccc12 (stereo not drawn),27,10,65*,17,-13
CCCS(=O)(=O)c1nnnn1-c1cccc(OC)c1,99*,-25,102*,-42,90*
CC(C)N=c1scc(-c2ccco2)n1/N=C/c1ccc(O)c(O)c1,94*,-14,-220,-172,2
Cc1cc(C)c(S(=O)(=O)Nc2cccc(S(=O)(=O)NC3=NCCC3)c2)c(C)c1,-2,11,15,16,-6
Nc1c(Br)cc2c(c1Br)C(O)c1ccccc1-2 (stereo not drawn),94*,-8,-42,-41,-15
CN1CCN(C(=O)CCN2C(=O)/C(=C/c3cccc(Br)c3)SC2=S)CC1,-65,10,77*,8,28
CCn1c(SCC(=O)NNC(=O)c2ccc(OC)cc2)nnc1-c1ccco1,13,17,14,12,-5
Cc1nn(-c2ccccc2)c(C)c1C(=O)OCC(=O)N1c2ccccc2NC(=O)C1(C)C,8,5,59*,6,2
O=C1C=CC(=O)C(CNc2ccc(C(=O)OCc3ccccc3)cc2)=C1,95*,-20,72*,24,68*
O=C(CSc1nnc(-c2ccco2)o1)Nc1ccccc1Cl,-16,4,-47,-49,7
CCCNC1=C(N(C(C)=O)c2cccc(F)c2)C(=O)c2ccccc2C1=O,-38,-56*,85*,73*,81*
COc1ccc(C(=O)c2c(C(F)(F)F)oc3c2C(=O)c2ccccc2C3=O)cc1OC,89*,-65*,89*,4,88*
O=C(Nc1nc(-c2ccccn2)cs1)c1cc(Cl)ccc1[N+](=O)[O-],97*,-2,47,-49,-44
C=CCn1c(=O)/c(=C/c2ccc(O)cc2)s/c1=C(/C#N)c1nnc2n1CCCCC2,13,0,1,20,10
CCN(C(=O)COC(=O)CNC(=O)c1cccs1)c1c(N)n(Cc2ccccc2)c(=O)[nH]c1=O,-5,11,-13,12,6
O=C(CSc1nc(O)cc(=O)n1-c1ccccc1)Nc1nc2ccccc2s1,-5,-3,-19,-126,4
Cc1ccc(S(=O)(=O)Nc2ccc(O)c3ncccc23)cc1,92*,-5,17,20,12
O=C1/C(=N\S(=O)(=O)c2cccs2)C([n+]2ccccc2)=C([O-])c2ccccc21,-13,0,35,44*,68*
COc1ccccc1-c1c(-c2ccc(O)cc2O)n[nH]c1C(F)(F)F,91*,7,13,10,-21
Cc1cc(O)c(-c2cc(O)c(C)cc2O)cc1O,-16,-6,70*,16,-3
COc1ccccc1-c1sc2ccccc2c1-c1ccc(OCCN2CCCCC2)cc1,55,-5,91*,7,21
CCCc1nnc(NC(=O)OCC)s1,3,-6,-6,7,11
CCCCN1C(=O)c2cccc3cc(O)cc(c23)C1=O,-5,-1,21,2,-39
CN(C)S(=O)(=O)c1cccc(NC(=S)N/N=C/c2cc(Br)ccc2O)c1,91*,4,54*,-5,6
COC(=O)c1ccccc1NC(=O)c1cn(-c2ccc(C)c(C)c2)c(=O)c2ccccc12,-32,-21,52*,16,29
SMILES,Shn3 3UTR inh,KKLEB tox,Peg3 promoter,HIF-2a block,CF NFkB block
CN(C(=O)COC(=O)c1ccc[nH]c1=O)C1CCCCC1,6,4,14,11,-7
O=C(Nc1cccc(C(F)(F)F)c1)c1ccc2nc(-c3ccco3)c(-c3ccco3)nc2c1,14,-14,50*,5,1
CCc1ccc(/C=C2\SC(=S)N(CCCC(=O)N3CCN(C)CC3)C2=O)cc1,-13,-15,25,38,22
CCc1cccc2c(C(=O)COC(=O)[C@@H]3CC(O)CN3S(=O)(=O)c3ccccc3[N+](=O)[O-])c[nH]c12 (stereo partly drawn),-8,-7,14,16,-7
CCOc1ccc(-c2cc(C(=O)N3CCN(C)CC3)c3ccccc3n2)cc1,-13,-21,-167,-197,13
O=C(CCNC(=O)c1ccc([N+](=O)[O-])cc1)Nc1cc(C(F)(F)F)ccc1N1CCOCC1,6,-3,3,9,-1
C(=NN=C(NN=Cc1cccs1)NN=Cc1cccs1)c1cccs1,-8,1,78*,-123,-21
COC(=O)c1c(-c2ccsc2)sc2ccc(-c3cc(OC)c(OC)c(OC)c3)cc12,5,-8,16,1,35
COc1cc(CNCCCN2CCOCC2)ccc1OCC(=O)Nc1cccc(C(F)(F)F)c1,-3,-16,12,2,19
O=S(=O)(c1cc(F)ccc1F)N1CCC2(CC1)OCCO2,8,5,-10,19,22
O=C(CCc1nnc(Cc2ccc(-c3ccccc3)cc2)o1)NCCc1ccccn1,-7,5,-3,-21,7
CC(=O)c1sc2c(c1OC(=O)c1ccc(Cl)cc1)c(=O)n(-c1ccccc1)c(=S)n2-c1ccccc1,11,15,39,-10,24
Cc1cccc(NC2=C/C(=N/S(=O)(=O)c3cccs3)c3ccccc3C2=O)c1,93*,-65*,45,7,93*
CCOc1ccccc1CNC(=O)Cn1ccc2cc(S(=O)(=O)N3CCC(C)CC3)ccc21,19,-2,10,11,-12
COc1ccccc1C(=O)NCCC(=O)N(C)Cc1ccc(C)o1,2,1,-2,1,-11
COc1ccc(/C=C2\SC(=S)N(CCCC(=O)N3CCCCC3CCO)C2=O)cc1 (stereo not drawn),8,-12,34,83*,14
Cc1ccc2nc(-c3ccc(O)c(O)c3)cn2c1,90*,5,-112,-112,-15
N#C/C(=C/c1ccc(N2CCCCCC2)o1)c1ccc(F)cc1,64,2,-48,71*,-10
Cc1ccc(C(=O)CCS(=O)(=O)c2ccc(F)cc2)cc1,9,-11,60*,7,32
COc1ccc(Cl)cc1N/C(N)=N/c1nc(CSc2ccc(C)cc2)cc(=O)[nH]1,80*,-14,4,-12,8
Cc1ccc(NC(=O)C2CCN(S(=O)(=O)c3ccc4c(c3)NC(=O)C(C)S4)CC2)cc1C (stereo not drawn),88*,15,-19,-14,-4
CN(C(=O)Cc1ccccc1)n1cnnc1,2,-2,30,11,-4
Cc1cccc2sc(NC(=O)[C@@H]3CCCN3C(=O)c3cccs3)nc12,10,7,-4,14,-13
O=C(Nc1ccc(Br)c(C(F)(F)F)c1)c1ccc(C(F)(F)F)cc1,-13,-69*,-48,-274,65*
